The source made the active and inactive calls.
target: Dihydroorotate dehydrogenase (quinone), mitochondrial (Plasmodium falciparum (isolate 3D7)) (UniProt Q08210); experiment: PfDHODH enzyme inhibitors, primary screen, biochemical, C-terminal His tag, absorbance 600 nm (AID 1175); conditions: DCIP absorbance 600 nm, higher = more signal, called active from +8 up or from −8 down;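 note: recombinant parasite enzyme with a five histidine tag at its C terminus; test concentration not given here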
Sequence (Q08210 whole entry, looked up): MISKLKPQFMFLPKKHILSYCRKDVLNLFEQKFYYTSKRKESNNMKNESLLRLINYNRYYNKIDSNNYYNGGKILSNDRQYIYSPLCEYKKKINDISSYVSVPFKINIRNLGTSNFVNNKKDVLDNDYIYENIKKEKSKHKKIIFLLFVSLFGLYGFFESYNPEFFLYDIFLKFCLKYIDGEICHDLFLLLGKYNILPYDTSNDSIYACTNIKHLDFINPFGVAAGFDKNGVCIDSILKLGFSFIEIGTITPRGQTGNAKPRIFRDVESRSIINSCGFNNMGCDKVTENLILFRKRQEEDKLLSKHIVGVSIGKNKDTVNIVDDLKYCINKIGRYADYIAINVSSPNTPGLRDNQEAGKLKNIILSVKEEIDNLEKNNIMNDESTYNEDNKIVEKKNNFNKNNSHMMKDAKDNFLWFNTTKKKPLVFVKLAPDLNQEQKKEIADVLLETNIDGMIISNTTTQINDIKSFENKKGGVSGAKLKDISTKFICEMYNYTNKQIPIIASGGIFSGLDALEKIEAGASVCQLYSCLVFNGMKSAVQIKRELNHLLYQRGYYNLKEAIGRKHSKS

Composite z-score, inactive:
CCCC=C(CCC)[C@@H](NC(=O)c1ccc(-c2ccccc2)cc1)c1ccc(C(=O)OC)cc1 0.407
COC(=O)[C@@]1(Cc2ccccc2)[C@H]2c3cc(C(=O)N4CCCC4)n(Cc4ccccn4)c3C[C@H]2CN1C(=O)c1ccccc1 0.553
O=C(CS)NCCCCCNC(=O)[C@@H]1C[C@@H]2C(=O)N[C@@H](Cc3ccccc3)C(=O)N2[C@@H]1c1ccc(O)cc1 0.0126
CC(C)C[C@@H]1NC(=O)[C@H]2C[C@@H](C(=O)NCCCCCCN(C)C)[C@@H](c3cccc(OCCO)c3)N2C1=O 0.344
COCCCNC(=O)[C@@]1(CCS(=O)(=O)c2ccccc2)N=C(c2ccc(OCCCO)cc2)O[C@H]1c1ccccc1 0.514
Cc1ccc(S[C@]2(C(=O)NCC(F)(F)F)CC(=O)N(Cc3ccccc3Cl)[C@@H]2c2ccc(CO)cc2I)cc1 -0.148
O=C1O[C@@H](c2ccccc2)[C@@H](c2ccccc2)N2[C@@H](c3ccc(OCCO)cc3)[C@]3(C(=O)Nc4ccc(C#CCCO)cc43)[C@@H](C(=O)N3CCCCCCC3)[C@H]12 0.221
CCOC(=O)C1=CCC(c2cc3ccccc3[nH]2)NC1 (stereo unspecified) -0.0148
O=C1NC(=O)C2C1C=CC(C(O)Cc1ccccc1)N2Nc1ccccn1 (stereo unspecified) 0.195
C#C[C@@H]1Oc2ccccc2S(=O)(=O)N2CCC[C@H]12 0.515
COc1ccc([Si](C)(C)[C@H]2[C@H](CCO)O[C@@]3(C(=O)N(Cc4cccc(NC(=O)[C@H](C)O)c4)c4ccccc43)[C@@H]2C)cc1 1.35
